# This is part of a sample that, as a whole, favours compounds with a hit. Of some 83,000 tested, about 20% had one in any assay.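 The endpoint reported here, percent growth, reads 100 for growth as untreated, 0 for no net growth and -100 for all cells dead.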 Unmarked numbers belong to inactive results. The source made the active and inactive calls.
# Tested on: OVCAR-8 ovarian
# Assay: NCI-60 one-dose screen, 48 h (100 = growth as untreated, 0 = no growth, -100 = all killed)
# Details: 10 µM unless noted
# Description: Growth inhibition of the OVCAR-8 human tumor cell line is measured as a screen for anti-cancer activity. Cells are grown in 96 well plates and exposed to the test compound for 48 hours. Compounds are tested at a single concentration, which is 10^-5 M for most compounds. The reported endpoint is percent growth (GI% or GIPRCNT), where numbers from 0 - 100% represent growth inhibition, and numbers from -100% - 0 represent cell death. For example, a value of 40 represents 60% growth inhibition. A value of 0 means no net growth occurred over the course of the experiment. A value of -40 indicates 40% of cells at the beginning of the experiment died by the end of the experiment. A value of -100 means all cells are dead at the end of the experiment.
# NCI-60 Human Tumor Cell Lines Screen was performed using the standard one-dose NCI protocol, which is described in more detail at https://dtp.cancer.gov/discovery_development/nci-60/default.htm.
# Compounds with GIPRCNT values below 10 were considered active. Activity score was based on GIPRCNT using the following formula: […]
# Score is 0 for GIPRCNT values of 100 or above, 50 for GIPRCNT values of 0, and 100 for GIPRCNT values of -100.
row,Compound,growth
1,CNC(=O)c1[nH]cc(-c2ccc(OC)cc2)c1-c1cc(OC)c2c(c1OC)OCO2,98.7%
2,CCOC(=O)c1c(NC(=O)c2ccc(Cl)cc2)sc2c(CN(C)C)c(O)ccc12,47.7%
3,O=C(Nc1ccc(Oc2cccc(Cl)c2)c(Cl)c1)c1cccnc1,32.1%
4,O=C(CSc1nc2ccc([N+](=O)[O-])cc2[nH]1)Nc1ccc([N+](=O)[O-])cc1,14.4%
5,S=c1sc2c(Cl)nc(-c3cccnc3)nc2n1-c1ccccc1,18%
6,O=C(Nc1nc2cc(C(=O)N3CCN(C(c4ccccc4)c4ccccc4)CC3)ccc2o1)c1ccc(NC2CCCCC2)c([N+](=O)[O-])c1,37.8%
7,C[PH+](c1nc2ccccc2nc1[PH+](C)C(C)(C)C)C(C)(C)C.C[PH+](c1nc2ccccc2nc1[PH+](C)C(C)(C)C)C(C)(C)C.[Au+].[Cl-] (stereo not given),-54.3% (active)
8,CCOC(=O)c1cc2c(n1C)-c1nc(NC(C)=O)sc1CCC2,71.2%
9,CCOC(=O)C1=C(c2ccccc2)N=C2SC=C(c3ccc(Cl)cc3)N2C1c1ccc(Cl)cc1 (stereo not given),78.6%
10,COC1=CC(c2ccc[nH]2)=N/C1=C\c1[nH]c(C)c(C(=O)OC(C)C)c1C,2.67% (active)
11,COc1ccc(F)cc1/C=C/C(=O)/C=C(/C=C/c1cc(F)ccc1OC)OB(F)F,7.46% (active)
12,c1csc(-c2ccc(CNc3c4ccccc4nc4ccccc34)cc2)c1,55.6%
13,COc1c(C(=O)Nc2ccc(C)c(Br)c2)ccc2ccccc12,99.3%
14,COc1cc(-c2cncn2-c2ccc(-c3nc4ccc(F)cc4s3)cc2)ccc1F,78.1%
15,COC12C=C/C(=C(/C(=O)OCc3ccncc3)C(=O)CCCCCCCCC3(OC)C=C/C(=C(/C(=O)OCc4ccncc4)C(=O)CCCCCCCC1)O3)O2,14.7%
16,Cn1ccnc1C(=O)/C=C/c1ccc(C(=O)Nc2ccccc2O)cc1,18.6%
17,c1cnc2c(-c3nc4ccc5[nH]ncc5c4c4c3CCCC4)c[nH]c2c1,23.8%
18,C=C(C)[C@@H]1CCC[C@]2(COS(=O)(=O)c3ccc(C)cc3)CC[C@]3(C)[C@@H](CC[C@@H]4[C@@]5(C)CCCNC(C)(C)[C@@H]5CC[C@]43C)[C@@H]12,-77.6% (active)
19,CCSc1oc(-c2ccccc2)nc1[P+](c1ccccc1)(c1ccccc1)c1ccccc1,7.86% (active)
20,COc1ccc(C(=O)C/C(=C\c2ccc(Cl)cc2)C(=O)NCc2ccccc2)cc1,82.3%

row,Compound,growth
1,O=C(/C=C/c1cccs1)Nc1ncc(Cc2ccccc2F)s1,29.8%
2,Cc1cc(N2CCN(CCNc3ccnc4cc(Cl)ccc34)CC2)nc(N2CCOCC2)n1,74.1%
3,CN(C)c1ccc(-c2c(C#N)c(N)nn2C(=O)c2ccc(NC(=O)c3ccccn3)cc2)cc1,98.3%
4,CCSC(SCC)c1ccc(Cl)cc1,107%
5,Cc1[nH]c(C(=O)Nc2ccccc2OC2CCNCC2)c(Cl)c1Cl,1.61% (active)
6,COC(=O)c1nc(-c2ccc(C)cc2)oc1S(=O)(=O)c1cccc(OC)c1,93%
7,C=C(C)[C@@H]1CC[C@]2(C(=O)N3CCOCC3)CC[C@]3(C)[C@H](CC[C@@H]4[C@@]5(C)C/C(=C/c6ccncc6)C(=O)C(C)(C)[C@@H]5CC[C@]43C)[C@@H]12,55.6%
8,CC(C)c1ccc(Cc2cnc(NC(=O)c3cc(Br)cs3)s2)cc1,35.5%
9,N#Cc1ccc(O)c(C2=NCC(c3ccccc3)O2)c1 (stereo not given),19.6%
10,Cc1cccc(/C=C2\CN(C(=O)OC(C)(C)C)C/C(=C\c3cccc(C)c3)C2=O)c1,85.4%
11,O=S(=O)(Nc1ccc(F)cc1F)c1ccc(-c2cnc(C3CC3)o2)cc1,38.4%
12,CC(C)c1ccc(C(=O)Nc2nc3ccc(O)c(CN(C)C)c3s2)cc1,82.8%
13,Cc1nc2sc(C(=O)Nc3cccc(Br)c3)c(N)c2cc1C(O)c1ccccc1 (stereo not given),20.8%
14,COc1ccc(NC(=O)c2sc3nc(C)c(C(=O)/C=C/c4ccccc4)cc3c2N)cc1,8.59% (active)
15,CN(C)CCNC(=O)c1cc2c3cc(Cl)ccc3[nH]c2c2ncccc12,19%
16,COC1/C=C/OC2(C)Oc3c(C)c(O)c4c(O)c(c(/C=N/Nc5ccc([N+](=O)[O-])cc5[N+](=O)[O-])c(O)c4c3C2=O)NC(=O)C(C)=C/C=C/C(C)C(O)C(C)C(O)C(C)C(OC(C)=O)C1C (stereo not given),27.3%
17,Nc1nc2ccccc2c2c1S(=O)(=O)c1ccc(Cl)cc1C2=O,8.43% (active)
18,Cc1cc(=O)oc2cc(OCc3nn4c(Nc5nc6ccccc6s5)c(-c5ccccc5)nc4s3)ccc12,80.4%
19,c1ccc([P+](c2ccccc2)(c2ccccc2)c2ccc3c4ccc([P+](c5ccccc5)(c5ccccc5)c5ccccc5)c5cccc(c6cccc2c63)c54)cc1,14.2%
20,CN(C)S(=O)(=O)c1cccc(C(=O)Nc2nc(-c3ccc(F)c(F)c3)cs2)c1,48.9%
